The whole screen tested about 1,400 compounds, of which fewer than 10 were called active.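 The calls were made as follows: active = fluorescence-lowering compounds whose fitted half-maximal concentration is at or below ten times the highest valid dose tested; inconclusive = flat curve at 30 to 70% inhibition, or poor fit; inactive = the rest.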 Only a sample is shown.
What follows are molecules tested against Histone deacetylase 3 (Homo sapiens) (UniProt O15379) (assay: HDAC3 deacetylase inhibitors, dose response, counter-screen for JMJD2C/GASC1 demethylase inhibitor project, biochemical, fluorescence, cherry-picked samples (AID 485318;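 also: enzyme preincubated with compound before substrate and trypsin were added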)). Details: recombinant HDAC3, fluorogenic peptide/trypsin coupled; series mostly up to 12 µM.
Sequence of Histone deacetylase 3 (Homo sapiens) (O15379 whole entry, looked up): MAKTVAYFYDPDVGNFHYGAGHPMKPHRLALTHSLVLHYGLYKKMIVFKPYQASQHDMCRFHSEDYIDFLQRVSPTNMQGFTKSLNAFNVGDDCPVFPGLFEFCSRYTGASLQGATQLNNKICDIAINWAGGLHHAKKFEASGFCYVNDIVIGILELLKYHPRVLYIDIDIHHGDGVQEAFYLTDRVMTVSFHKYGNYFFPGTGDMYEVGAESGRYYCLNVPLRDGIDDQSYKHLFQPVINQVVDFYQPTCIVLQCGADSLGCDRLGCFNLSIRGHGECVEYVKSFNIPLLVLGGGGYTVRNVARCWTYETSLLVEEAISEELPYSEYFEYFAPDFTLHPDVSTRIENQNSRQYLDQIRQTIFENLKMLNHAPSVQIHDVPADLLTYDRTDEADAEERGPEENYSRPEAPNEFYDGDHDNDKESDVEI

| SMILES | outcome |
| --- | --- |
| C[C@H]1CN(CCc2ccccc2)C(=O)[C@@H]1CC(=O)NCc1ccccc1 | inactive |
| COc1ccc(NC(=S)NNC(=O)c2ccc(S(=O)(=O)N3CCOCC3)cc2)cc1 | inactive |
| CN(c1ccc(OCC(=O)N2CCCCC2)cc1)S(=O)(=O)c1cccs1 | inactive |
| Nc1c(Cl)ncnc1NCc1cccnc1 | inactive |
| CCC(C)C(NC(=O)OC(C)(C)C)C(=O)NC(C(=O)N1CCCC1C(N)=O)C(C)CC (centres undefined) | inactive |
| COc1cc(OC)cc(C(=O)Nc2ccc(-n3cnnn3)c(C)c2)c1 | inactive |
| N#CCCn1c(SCC(=O)N2CCN(S(=O)(=O)c3ccccc3)CC2)nc2ccccc21 | inactive |
| CCOC(=O)Nc1cc(C)c(Cl)cc1OC | inactive |
| Cc1onc(-c2ccccc2)c1C(=O)Nc1c(C)n(C)n(-c2ccccc2)c1=O | inactive |
| CS(=O)(=O)N(CC(=O)Nc1ccccc1C(=O)NCCc1ccccc1)c1ccc2c(c1)OCCO2 | inactive |
| CCOC(=O)c1[nH]c(C)c(/C(O)=C2\C(=O)C(=O)N(CCCN(CC)CC)C2c2cccnc2)c1C (centres undefined) | inactive |
| COc1ccc(CCNC(=O)N2c3ccccc3Sc3ccccc32)cc1 | inactive |
| CCC(=O)Nc1ccc(NC(=O)CSc2nnnn2C(C)C)cc1 | inactive |
| C[C@@H]1CCCCCCCCC(=O)OCCN(C(=O)OC(C)(C)C)[C@H](C)CCCCCCCCC(=O)OCCN(C(=O)OC(C)(C)C)[C@H](C)CCCCCCCCC(=O)OCCN1C(=O)OC(C)(C)C | inactive |
| Cc1ccc(S(=O)(=O)Nc2ccc3c(c2)CC(=O)N([C@H](C)CO)C[C@@H](C)[C@H](CN(C)S(=O)(=O)c2ccccc2)O3)cc1 | inactive |
| CCOc1ccc(CN(C)CC(=O)Nc2cc(C)c(C)cc2[N+](=O)[O-])cc1 | inactive |
| COc1ccccc1OCCOCCn1cnc2ccccc2c1=O | inactive |
| O=[N+]([O-])c1cc(/C=N/Nc2nc3ccccc3[nH]2)c(O)cc1O | inactive |
| CC(=O)C[C@@H](O)CC(=O)[C@H]1OC(=O)[C@H](C)CCCCc2ccccc21 | inactive |
| CC[C@]12c3[nH]c4ccccc4c3CCN1C(=O)C(CC(=O)NCCCOC)C[C@@H]2C(=O)N1CCN(C(=O)c2ccco2)CC1 (some centres undefined) | inactive |
| CCOCCc1nnc(NC(=O)c2ccc(OC)c(OC)c2)s1 | inactive |
| O=C1CCCc2c1nc(-c1ccccc1)n2O | inactive |
| COC(=O)[C@]1(Cc2ccccc2)N[C@H](CN(C)S(=O)(=O)c2ccc(F)cc2)[C@@H]2C(=O)N(Cc3ccccc3)C(=O)[C@@H]21 | inactive |
| COc1ccc(C2CC(c3cccs3)=NN2S(=O)(=O)c2ccc(C)cc2)cc1 (centres undefined) | inactive |
| COc1ccc(/C=C/C(=O)NC(=S)NNC(=O)Cc2cccs2)cc1OC | inactive |

| SMILES | outcome |
| --- | --- |
| Cc1ccc(N2CC(C(=O)Nc3ccc(N(C)C)cc3)CC2=O)cc1C (centres undefined) | inactive |
| COc1ccc(NN=Nc2nc3c([nH]2)c(=O)n(C)c(=O)n3C)cc1 | inactive |
| O=C(Cc1sc(-c2ccccc2)nc1-c1ccccc1)Nc1ccccc1 | inactive |
| CCc1ccc(NC(=O)CSc2nnc(CNC(=O)c3c(F)cccc3Cl)o2)cc1 | inactive |
| O=C1CC2(CCN(C(=O)c3ccccc3Cl)CC2)Oc2ccccc21 | inactive |
| C[C@H]1CN([C@@H](C)CO)C(=O)Cc2cc(NS(=O)(=O)c3cccs3)ccc2O[C@H]1CN(C)S(=O)(=O)c1cn(C)cn1 | inactive |
| CC(=O)Nc1ccc2c(c1)C(C)(C)C(C)N2C (centres undefined) | inactive |
| O=C(O)c1ccnc(C(=O)O)c1 | inactive |
| COc1ccc(NC(=O)Nc2cccc3c2O[C@H](CN(C)C(=O)NC(C)C)[C@@H](C)CN([C@H](C)CO)C3=O)cc1 | inactive |
| COc1ccc(NC(=S)NCCCn2ccnc2)cc1 | inactive |
| CCOc1ccc(N=Cc2c(O)n(-c3cccc(C)n3)c(=O)c3ccccc23)cc1 | inactive |
| Cc1cccc(C)c1N1C(=O)c2cccc([N+](=O)[O-])c2C1=O | inactive |
| CCOC(=O)C1CCN(S(=O)(=O)c2cccc(-c3cn4cc(Cl)ccc4n3)c2)CC1 | inactive |
| CC(=O)c1c(C(C)=O)c(C)n(NC(=O)c2ccncc2)c1C | inactive |
| CN1CCN(c2nc3ccccn3c(=O)c2/C=C(\C#N)S(=O)(=O)c2ccc(Cl)cc2)CC1 | inactive |
| O=C1CC(N2CCC(O)(c3ccc(Cl)cc3)CC2)C(=O)N1Cc1ccc(N2CCCC2=O)cc1 (centres undefined) | inactive |
| CS(=O)(=O)c1ccccc1-c1nnc(NC(=O)c2ccc3ncsc3c2)o1 | inactive |
| CN(C(=O)c1ccc(NC(=O)Cc2ccc(NC(=O)C3CCN(C(=O)C4CCC4)CC3)cc2)cc1)C1CC1 | inactive |
| CCS(=O)(=O)N1CCN(c2ccc([N+](=O)[O-])c(N3CCOCC3)c2)CC1 | inactive |
| O=C(CCN1C(=O)/C(=C/c2ccc(F)cc2)SC1=S)N[C@@H](CO)Cc1ccccc1 | inactive |
| c1ccc(-c2ccccc2OCCN2CCCC2)cc1 | inactive |
| CSc1nc(N)nc2c1ncn2CC(=O)N[C@H](CO)Cc1c[nH]c2ccccc12 | inactive |
| CCc1nn2c(N3CCOCC3)cc(C)nc2c1-c1ccc(F)cc1 | inactive |
| CSc1nc(N)nc2c1ncn2CC(=O)NCCNc1ccc([N+](=O)[O-])cn1 | inactive |
| CC1=C(C(=O)OC(C)C)C(c2ccccc2)NC(=S)N1C (centres undefined) | inactive |

| SMILES | outcome |
| --- | --- |
| COc1ccccc1N1CCN(c2nc3c(C)cccn3c(=O)c2C=O)CC1 | inactive |
| O=c1c2ccccc2nc2c3ccccc3c(NCc3ccco3)nn12 | inactive |
| O=C(NCC(c1ccco1)N1CCN(c2ccc(F)cc2)CC1)OCc1ccccc1 (centres undefined) | inactive |
| CC(C)(C)NC(=O)CSc1nc2cccnc2n1C1CCCCC1 | inactive |
| C/C(=N\Nc1nc(C(=O)O)cs1)c1ccccc1 | inactive |
| CN1CCN(Cc2c(C#N)c3ccccc3n2C)CC1 | inactive |
| CN(C)CCCNC1=CC(=O)OC12CCCCC2 | inactive |
| Nn1cc(-c2ccccc2)nc1SCC(=O)N1CCN(S(=O)(=O)c2ccc3ccccc3c2)CC1 | inactive |
| CCN(CC)C(=O)C1c2ccccc2Oc2ccccc21 | inactive |
| CCCn1nnnc1SCC(=O)NCc1ccc2c(c1)OCO2 | inactive |
| Cc1noc(C)c1COc1ccc(C(=O)OC(C)C(=O)Nc2ccc(N3CCOCC3)cc2)cc1 (centres undefined) | inactive |
| CCNC(=O)c1ccc2c(c1)S(=O)(=O)c1ccccc1C2=O | inactive |
| Cc1ccccc1N=C1N=C(N)c2ccccc21 | inactive |
| COc1cccc(C(c2nnnn2CCc2ccccc2)N2CCN(c3ccccc3)CC2)c1OC (centres undefined) | inactive |
| O=C(O)c1ccc2cc(-c3ccccc3)[nH]c2c1 | inactive |
| Cc1cc(N(C)C)cc(C)[n+]1[O-] | inactive |
| CC(=O)Oc1ccc(NC(=O)Cc2ccccc2)c(C(=O)O)c1 | inactive |
| CCN(C[C@H]1N[C@@](Cc2ccccc2)(C(=O)OC)[C@H]2C(=O)N(C)C(=O)[C@@H]12)S(=O)(=O)c1ccccc1 | inactive |
| Cn1c(=O)n(C)c2cc(S(=O)(=O)N3CCOCC3)ccc21 | inactive |
| Cc1ccc(NC2=NCC(=O)N2Cc2ccc3c(c2)OCO3)c(C)c1 | inactive |
| CC1(C)CC2(CC(C)(C)N1)OC(=O)N1CCc3ccccc3C12C (centres undefined) | inactive |
| CCCN(C(=O)Cc1ccc(S(=O)(=O)N2CCOCC2)s1)c1c(N)n(Cc2ccccc2)c(=O)[nH]c1=O | inactive |
| CC(=O)Nc1cc2c(cc1NC(=O)Cn1nc(-c3ccccc3)ccc1=O)OCCO2 | inactive |
| CCOc1ccccc1N(CC(=O)O)S(=O)(=O)c1ccc(C)cc1 | inactive |
| COc1ccc(/C=C2/CC/C(=C\c3ccc(OC)c(OC)c3OC)C2=O)c(OC)c1OC | inactive |

| SMILES | outcome |
| --- | --- |
| COc1cc(NS(=O)(=O)c2ccc(NC(=O)c3ccc(C)o3)cc2)nc(OC)n1 | inactive |
| C[C@@H]1CN([C@H](C)CO)C(=O)c2cc(NC(=O)Cc3ccccc3)ccc2O[C@H]1CN(C)Cc1ccc(Oc2ccccc2)cc1 | inactive |
| CCOc1ccc(N2C(=O)CC(N(O)c3ccccc3)C2=O)cc1 (centres undefined) | inactive |
| CC1CN(Cc2c(O)ccc3c2oc(=O)c2ccccc23)CC(C)O1 (centres undefined) | inactive |
| COc1cc2c(cc1OC)C1=C(C#N)COCN1CC2 | inactive |
| CCNC(=S)NNC(=O)c1csc2c1CCC(C)C2 (centres undefined) | inactive |
| O=C(CN1C(=O)NC2(CCCC2)C1=O)Nc1nc(-c2ccccc2)cs1 | inactive |
| CC1CCCC(NC(=O)COC(=O)c2ccc(N(C)C)cc2)C1C (centres undefined) | inactive |
| COc1ccc(C(=O)NCc2nnc(SCC(=O)N3CCc4ccccc43)o2)cc1OC | inactive |
| O=C(c1ccncc1)N1N=C(C2CCCCC2)CC1(O)C(F)(F)F (centres undefined) | inactive |
| CSc1nnnn1CCn1nnnc1SC | inactive |
| CS(=O)(=O)NC1c2cccc3cccc(c23)C1Sc1nncn1/N=C/c1ccco1 (centres undefined) | inactive |
| N#Cc1ccc(OCC(=O)N2CCN(S(=O)(=O)c3cccs3)CC2)cc1 | inactive |
| Cc1cc(C)n2nc(C(=O)N3CCCC(Nc4ccc(F)c(F)c4)C3)cc2n1 (centres undefined) | inactive |
| C=CCn1cnc2scc(-c3ccc(C)cc3)c2c1=O | inactive |
| CCCCCNc1nc(-c2ccccc2)nc(-n2ccnc2)n1 | inactive |
| CC(=O)C1=C(c2ccccc2)N(C(C)=O)n2c(C)nnc2S1 | inactive |
| CC1=C(C(=O)OCC2CCCO2)C(c2ccccc2OC(C)C)C2=C(CC(c3ccco3)CC2=O)N1 (centres undefined) | inactive |
| Cc1occc1-c1nnc(SCC(=O)Nc2ccccc2)n1C(C)c1ccccc1 (centres undefined) | inactive |
| CCN(Cc1nc(-c2ccccc2)no1)C(=O)c1ccco1 | inactive |
| Cc1nnc(N2C(=O)C(=O)/C(=C(/O)c3ccc4c(c3)CC(C)O4)C2c2ccccc2F)s1 (centres undefined) | inactive |
| CCC(C(=O)NCCCc1ccccc1)c1ccccc1 (centres undefined) | inactive |
| COCCCNC(=O)C1CCN(C(=O)Nc2ccc(Cl)cc2)CC1 | inactive |
| COC(=O)[C@]1(C)N[C@H](CN(C)S(=O)(=O)c2ccc(F)cc2)[C@@H]2C(=O)N(C)C(=O)[C@@H]21 | inactive |

Source: PubChem BioAssay AID485318 (Broad Institute, 2010)
